Our source for the inhibition values is PubChem BioAssay AID2240 (Broad Institute, 2010).

SMILES strings stand for the structures. Among all 37,000 compounds or so, about 100 (0.27%) were called active. The full list was thinned out, with actives kept by preference. Unmarked numbers belong to inactive results. Cut-off read from the data, not from the text of the source: active = inhibition above about 85%; inconclusive = no clear call, values can overlap the other calls; inactive = below about 68%.

A short description of the test: inhibitors of MITF, primary screen, MITF inhibitor project, cell-based, luminescence (AID 2240).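 Note: human melanocyte line stably carrying TRPM1 promoter luciferase reporter.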 Conditions: TRPM1 promoter luciferase, 24 h, active compounds read high, concentration not given here.
The inhibition is the change of the read-out against control, counted positive when it falls. For the compound `COc1ccccc1NC(=O)C1=C(C)Nc2nnnn2C1c1ccccc1OCc1ccccc1` (stereo not given), the inhibition was 41.2%.

For `CN(C)c1ccc(NC(=O)CN(C)S(=O)(=O)c2ccc(Br)cc2)cc1`, the inhibition was -8.87%.

`Cc1ccc(S(=O)(=O)Nc2cccc3c2O[C@H](CN(C)S(=O)(=O)c2cn(C)cn2)[C@H](C)CN([C@H](C)CO)C3=O)cc1`: the inhibition is 0.736%.

For `Cc1cc(N(CC(=O)Nc2ccc(C(F)(F)F)cc2)S(C)(=O)=O)ccc1Br`, the inhibition is -4.48%.

Take `C[C@@H]1CN([C@H](C)CO)C(=O)Cc2cc(NC(=O)Nc3ccc4c(c3)OCO4)ccc2O[C@@H]1CN(C)C(=O)Nc1ccccc1`: the inhibition was 8.24%.

Regarding `Cc1nn(CC(=O)NCc2ccccn2)c(C)c1[N+](=O)[O-]`, the inhibition was -12.3%.

With `C[C@H]1CN([C@@H](C)CO)C(=O)Cc2cc(NC(=O)NC3CCCCC3)ccc2O[C@@H]1CN(C)Cc1ccc(Oc2ccccc2)cc1`, the inhibition was 33.3%.

Take `COc1ccc(NC(=O)Nc2cccc3c2O[C@@H](CN(C)S(=O)(=O)c2cn(C)cn2)[C@H](C)CN([C@@H](C)CO)C3=O)cc1`: the inhibition was -11.4%.

In the case of `C[C@H]1CN([C@@H](C)CO)C(=O)Cc2cc(NC(=O)Nc3ccc(F)cc3)ccc2O[C@H]1CN(C)C(=O)Nc1ccc(C(F)(F)F)cc1`, the inhibition is -15.8%.

As for `COc1cc([N+](=O)[O-])ccc1NC(=S)NCc1cc(C)n(C)n1`, the inhibition was -13.2%.

Regarding `Cc1ccc(-c2nnc(SCC(=O)Nc3ccccc3OC(F)F)o2)cc1`, the inhibition was -24.6%.

Regarding `Oc1c(Cl)cc(Cl)c(Cl)c1Cc1c(O)c(Cl)cc(Cl)c1Cl`, the inhibition is 93.7% (active).

On to `Cc1ccc(N(CC(=O)Nc2ccccc2Sc2ccccc2)S(C)(=O)=O)c(C)c1`, for which the inhibition was -5.49%.

Take `COc1ccc(NC(=O)Nc2ccc3c(c2)CC(=O)N([C@@H](C)CO)C[C@@H](C)[C@@H](CN(C)Cc2ccc(C(F)(F)F)cc2)O3)cc1`: the inhibition is 40.7%.

On to `Cc1noc(C)c1NC(=O)N(C)C[C@@H]1Oc2ccc(NC(=O)C3CC3)cc2C(=O)N([C@H](C)CO)C[C@@H]1C`, for which the inhibition is -4.76%.

For `O=C(CCn1nc(-c2ccc(Cl)cc2)c2ccccc2c1=O)Nc1cccc(C(F)(F)F)c1`, the inhibition is 4.42%.

With `C[C@@H]1CN([C@@H](C)CO)C(=O)c2cc(NC(=O)Nc3ccc(C(F)(F)F)cc3)ccc2O[C@@H]1CN(C)Cc1ccncc1`, the inhibition was 0.516%.

Take `Cc1nc(SCC(=O)O)[nH]c(=O)c1Oc1ccccc1`: the inhibition was -13.2%.

For `Cc1noc(C)c1NC(=O)Nc1cccc2c1O[C@@H](CN(C)Cc1ccc(C(F)(F)F)cc1)[C@@H](C)CN([C@@H](C)CO)C2=O`, the inhibition is 1.59%.

For `Cc1cc(C)c2c(c1)CC(C)(C)c1[nH]c(-c3ccccc3)nc1-2`, the inhibition is 12.3%.

With `Cc1ccc(-n2c(SCC(=O)Nc3ccc(F)c(F)c3)nnc2-c2cnccn2)cc1`, the inhibition was -1.94%.

As to `CNC[C@H]1Oc2ccc(NC(=O)CCC(F)(F)F)cc2C(=O)N([C@@H](C)CO)C[C@H]1C`, the inhibition is -6.95%.

Turning to `Cc1ccc(-n2c(SCC(=O)Nc3ccccc3F)nnc2-c2ccccc2)cc1C`, the inhibition is 10.1%.

With `C[C@@H]1CCCCO[C@@H](CN(C)C)[C@@H](C)CN([C@H](C)CO)C(=O)c2cc(N(C)C)ccc2O1`, the inhibition was 5.75%.

For the compound `Cc1ccc(-n2c(SCC(=O)Nc3cccc(C)c3C)nc3ccccc3c2=O)cc1`, the inhibition was 14.3%.

On to `COc1ccc(NC(=O)CSC2CC(=O)N(c3ccc(F)cc3)C2=O)cc1` (stereo not given), for which the inhibition was -4.35%.

For `COc1ccc(C)cc1S(=O)(=O)N(C)CC(=O)Nc1ccc(Br)cc1F`, the inhibition is 8.55%.

Turning to `COc1ccc(NC(=O)Nc2cccc3c2O[C@@H](CN(C)S(=O)(=O)c2ccc(C)cc2)[C@H](C)CN([C@@H](C)CO)C3=O)cc1`, the inhibition is -6.48%.

Regarding `CN(c1ccc(C(=O)NCc2ccccn2)cc1)S(C)(=O)=O`, the inhibition is -16%.

Regarding `COc1cc(CO)cc(Cl)c1OCc1cccc([N+](=O)[O-])c1`, the inhibition is -30.9%.

As for `COC(=O)c1c(C)c(=O)[nH]c2ccccc12`, the inhibition is 11.2%.

For the compound `O=C(O)CCCC=C(c1ccccc1)c1ccccc1`, the inhibition was 12.2%.

On to `C=CCn1c2ccccc2c2nnc(SCC(=O)N3c4ccccc4Sc4ccccc43)nc21`, for which the inhibition is 27.5%.

For `COc1ccc(CN(C)C[C@H]2Oc3ccc(NC(=O)CCN4CCOCC4)cc3C(=O)N([C@@H](C)CO)C[C@H]2C)cc1`, the inhibition is 9.34%.

For the compound `C[C@H](CO)N1C[C@H](C)[C@H](CN(C)S(=O)(=O)c2cn(C)cn2)Oc2c(NC(=O)c3ccc(-c4nccs4)cc3)cccc2C1=O`, the inhibition was -4.22%.

Regarding `Cc1ccc(C)c(NC(=O)CCC(=O)O)c1`, the inhibition was -5.62%.

Turning to `C[C@@H]1CN([C@H](C)CO)C(=O)Cc2cc(NC(=O)NC3CCCCC3)ccc2O[C@H]1CN(C)S(=O)(=O)c1ccc(Cl)cc1`, the inhibition is -10.5%.

Regarding `Cc1ccc(S(=O)(=O)Nc2ccc3c(c2)C(=O)N([C@H](C)CO)C[C@@H](C)[C@H](CN(C)Cc2ccccc2)O3)cc1`, the inhibition is -3.79%.

Turning to `Cc1cc(C)c(NC(=O)CSc2nnc(-c3ccccc3)n2-c2ccc(F)cc2)c(C)c1`, the inhibition was 15.6%.

As for `Cc1ccc(C)c(NC(=O)CSc2nc(C)nc3sc(C)c(C)c23)c1`, the inhibition is 3.61%.

Regarding `C[C@@H]1CCCCO[C@@H](CN(C)C(=O)CCC(F)(F)F)[C@@H](C)CN([C@H](C)CO)C(=O)c2cc(NC(=O)Nc3ccccc3)ccc2O1`, the inhibition was -11.3%.

For the compound `C[C@@H]1CCCCO[C@H](CN(C)C(=O)NC2CCCCC2)[C@@H](C)CN([C@H](C)CO)C(=O)c2cc(NS(=O)(=O)c3ccc(F)cc3)ccc2O1`, the inhibition is 0.476%.

Turning to `C[C@H]1CN([C@@H](C)CO)C(=O)c2cc(NC(=O)c3ccncc3)ccc2O[C@H]1CN(C)Cc1ccc(C(=O)Nc2ccccc2N)cc1`, the inhibition is 20.5%.

On to `O=C(CSc1nc2ccccc2s1)c1cc2ccccc2oc1=O`, for which the inhibition is -18%.

As for `COc1ccccc1NC(=O)CN(c1ccc(Br)c(C)c1)S(C)(=O)=O`, the inhibition was -1.36%.
